Screening results from PubChem BioAssay.
V-ATPase pH = alters yeast V-ATPase proton transport; response, % at 10 µM; S. cerevisiae, pHLuorin cytosolic pH fluorescence; actives 0.37% (n = 350,000); in the data active means response mostly above about 7.3%, no sharp cut-off; inactive means mostly below about 5.4%; further: actives read high
ADAM10 inh = inhibitors of human ADAM10. recombinant ADAM10, EDANS/DABCYL FRET peptide cleavage, 3 h. O14672. actives 0.62% (n = 370,000). AID 720582. inhibition, % at 7 µM;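 active means inhibition above a per-campaign cutoff equal to the mean of compounds falling between control-based bounds plus 3 SD, cut at about 20% in these data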
ADAM17 inh = inhibitors of human ADAM17 | P78536 | recombinant ADAM17, EDANS/DABCYL FRET peptide cleavage | inhibition, % at 6.95 µM | actives 0.83% (n = 370,000) | AID 720648;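 active means inhibition above the mean of compounds lying between control limits plus 3 SD, set per campaign, cut at about 8.5% in these data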
Target sequence (P78536 215-824 limits assumed): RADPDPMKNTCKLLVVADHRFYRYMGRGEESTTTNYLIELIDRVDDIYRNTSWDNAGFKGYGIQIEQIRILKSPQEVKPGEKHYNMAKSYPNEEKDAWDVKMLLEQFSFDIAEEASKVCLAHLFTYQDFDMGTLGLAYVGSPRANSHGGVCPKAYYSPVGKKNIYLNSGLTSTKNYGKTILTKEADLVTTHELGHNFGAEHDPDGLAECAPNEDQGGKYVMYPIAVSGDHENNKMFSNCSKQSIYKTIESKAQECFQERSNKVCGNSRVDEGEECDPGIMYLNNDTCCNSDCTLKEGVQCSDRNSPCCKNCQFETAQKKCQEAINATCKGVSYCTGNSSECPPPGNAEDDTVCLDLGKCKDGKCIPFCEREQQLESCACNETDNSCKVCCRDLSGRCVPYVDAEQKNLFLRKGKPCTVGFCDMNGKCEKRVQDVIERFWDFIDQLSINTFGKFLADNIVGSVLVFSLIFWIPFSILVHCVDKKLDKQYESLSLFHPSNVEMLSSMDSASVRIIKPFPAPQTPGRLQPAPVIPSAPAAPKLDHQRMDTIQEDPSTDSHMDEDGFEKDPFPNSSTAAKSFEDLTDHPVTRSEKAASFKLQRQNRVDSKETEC
proKLK7 act = activates the human kallikrein-7 zymogen | actives 0.9% (n = 370,000) | activation, % at 7 µM | AID 652039 | purified proKLK7, EDANS-DABCYL substrate fluorescence; 100% is mature enzyme control, 0% vehicle;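 active means activation above the mean of all tested compounds plus 3 SD, computed per campaign excluding outliers beyond control limits, cut at about 13% in these data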
ADAM10 confirm = confirmation of inhibitors of human ADAM10; ADAM10 QFRET peptide cleavage, EDANS fluorescence; shares compounds with ADAM10 inh; actives 1% (n = 2,100); inhibition, % at 6.95 µM;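 active means inhibition above about 20% chosen separately for each screening run, limit read from the data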
ADAM17 counter = inhibits human ADAM17 in ADAM10 exosite counter-screen; inhibition, % at 6.95 µM; actives 0.5% (n = 2,100); shares compounds with ADAM10 inh; ADAM17 QFRET peptide cleavage, EDANS fluorescence;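 active means mean triplicate inhibition above the solvent-only control wells' mean plus 3 SD, cut at about 12% in these data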
ADAM10 counter = counter-screen for ADAM17 exosite inhibitors: inhibitors of human ADAM10. actives 47% (n = 2,900). inhibition, % at 6.95 µM. shares compounds with ADAM17 inh. recombinant ADAM10, EDANS/DABCYL FRET peptide cleavage, 3 h;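 active means mean inhibition over the triplicate runs exceeds the activity threshold set in the earlier primary screen, cut at about 20% in these data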
ADAM17 confirm = confirmation of inhibitors of human ADAM17; shares compounds with ADAM17 inh; recombinant ADAM17, EDANS/DABCYL QFRET peptide cleavage; inhibition, % at 6.95 µM; actives 65% (n = 2,900); AID 743257;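 active means mean inhibition across replicates above the hit cutoff set in the primary screen, cut at about 8.5% in these data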
Large screens that a line does not name were inactive (follow-up assays come after a bar, where shown). Shown are actives, neighbours in structure and some others; about 2.3% of the full set was active somewhere.

COc1cc(CN2CCN(c3cccc(C)c3C)CC2)cc(Br)c1O	ADAM10 inh 24, ADAM17 inh 9.8 | ADAM10 confirm inactive | ADAM17 counter inactive | ADAM10 counter 22 | ADAM17 confirm 11
OC(c1ccc(F)c(F)c1)c1nc(-c2cccc(C(F)(F)F)c2)cs1 (stereo not given)	ADAM10 inh 26, ADAM17 inh 9.4 (no result: V-ATPase pH) | ADAM10 confirm inactive | ADAM17 counter inactive | ADAM10 counter inactive | ADAM17 confirm 14
COc1ccc(Cl)cc1Cn1c(C)c(C(=O)NCc2ccc(F)cc2)sc1=O	ADAM10 inh 27, ADAM17 inh 11 (no result: V-ATPase pH) | ADAM10 confirm inactive | ADAM17 counter inactive | ADAM10 counter inactive | ADAM17 confirm inactive
CC(C)C[C@H]1COc2cc(NCCO)ccc2S(=O)(=O)N1	none (no result: V-ATPase pH)
COc1ccccc1NC(=O)CNC(c1ccccc1)c1ccccc1	ADAM10 inh 29, ADAM17 inh 9.0 | ADAM10 confirm inactive | ADAM17 counter inactive | ADAM10 counter 20 | ADAM17 confirm 11
O=C(Nc1cccc(C(F)(F)F)c1)N1CCC(c2nc(-c3ccc(F)cc3)no2)CC1	ADAM10 inh 21, ADAM17 inh 9.6 | ADAM10 confirm inactive | ADAM17 counter inactive | ADAM10 counter 34 | ADAM17 confirm 17
CC(=O)NC(Cc1ccccc1)C(=O)N1CCN(C(=O)c2ccco2)CC1 (stereo not given)	none (no result: ADAM10 inh, ADAM17 inh, proKLK7 act)
Cc1ccc(-n2nnnc2SCC(=O)c2cc(C)n(-c3cc(C)on3)c2C)c(C)c1	ADAM10 inh 24, ADAM17 inh 15 | ADAM10 confirm inactive | ADAM17 counter inactive | ADAM10 counter inactive | ADAM17 confirm 11
O=C(/C=C/c1ccc(Cl)cc1Cl)NCCSc1ccccc1	ADAM10 inh 25, ADAM17 inh 11 | ADAM10 confirm inactive | ADAM17 counter inactive | ADAM10 counter 23 | ADAM17 confirm 17
Cn1c(=O)c2cc(NC(=S)NC3CCCCC3)ccc2n1-c1ccccc1	none (no result: V-ATPase pH)
O=C(NCCN1CCC(Cc2ccccc2)CC1)C1CCCN(S(=O)(=O)c2ccccc2[N+](=O)[O-])C1 (stereo not given)	none (no result: V-ATPase pH)
CCOC(=O)C1=C(C)N(CCC(=O)O)C(=O)NC1c1ccccc1Cl (stereo not given)	none
COc1ccc(C(c2nnnn2Cc2ccccc2)N2CCN(C/C=C/c3ccccc3)CC2)cc1 (stereo not given)	ADAM10 inh 24, ADAM17 inh 12 (no result: V-ATPase pH) | ADAM10 confirm inactive | ADAM17 counter inactive | ADAM10 counter inactive | ADAM17 confirm 11
COC(=O)Cc1nnn2c1[C@H](C)[C@@H](OC)c1ccc(C(F)(F)F)cc1-2	none (no result: V-ATPase pH)
CCc1cccc(C)c1NC(=O)CN1CCN(S(=O)(=O)c2ccc(C(C)(C)C)cc2)CC1	ADAM10 inh 24, ADAM17 inh 10.0 | ADAM10 confirm inactive | ADAM17 counter inactive | ADAM10 counter inactive | ADAM17 confirm inactive
CCCCCOC(=O)C1=C(C)N(C)C(=O)NC1c1cc(Br)c(O)c(OC)c1 (stereo not given)	ADAM10 inh 20, ADAM17 inh 11 | ADAM10 confirm inactive | ADAM17 counter inactive | ADAM10 counter inactive | ADAM17 confirm inactive
O=C(CCCCC(=O)Nc1ccccc1Cl)Nc1ccccc1Cl	none
COc1ccc(CN2C(=O)[C@]3(NCCc4c3[nH]c3ccc(OC)cc43)c3cc(Br)ccc32)cc1	none (no result: V-ATPase pH)
CC1(C)CC(=O)N(CC(=O)N2CCN(c3cccc(Cl)c3Cl)CC2)c2ccccc2S1(=O)=O	none (no result: V-ATPase pH)
CCCCCCCCN1C(=O)[C@@H](CC(=O)NCCCOC)C[C@@]2(C(=O)OC)C1=C[C@H](C(C)(C)C)O[C@@H]2C	none (no result: V-ATPase pH)
C[C@@H]1CCCCO[C@H](CN(C)S(=O)(=O)c2ccc(F)cc2)[C@@H](C)CN([C@H](C)CO)C(=O)c2cc(NC(=O)Nc3ccc(C(F)(F)F)cc3)ccc2O1	ADAM10 inh 27, ADAM17 inh 8.7 | ADAM10 confirm inactive | ADAM17 counter inactive | ADAM10 counter 45 | ADAM17 confirm 24
COCCN1Cc2cc(C(=O)OC)c3c(c2C1=O)c1ccccc1n3S(=O)(=O)c1ccc(OC)cc1	none (no result: V-ATPase pH)
COc1ccc(-n2c(COc3ccccc3)nnc2SCC(=O)Nc2ccccc2-c2ccccc2)cc1	ADAM10 inh 20, ADAM17 inh 11 (no result: V-ATPase pH) | ADAM10 confirm inactive | ADAM17 counter inactive | ADAM10 counter 24 | ADAM17 confirm 13
COc1cc(OC)c(-c2c3cc(O)c(=O)cc-3oc3cc(O)c(O)cc23)cc1OC	none
Cc1cccc(OCCSCc2nc3ccccc3[nH]2)c1	none
CCCC1CCC2(CCCN2CCOC(=O)Nc2ccc(OC)cc2)CC1 (stereo not given)	none (no result: V-ATPase pH, proKLK7 act)
Cc1cccc(NC(=O)/C(C#N)=C/c2cn(CC(=O)NCc3ccco3)c3ccccc23)c1	none
C=CC[C@H](CC(=O)N(CCO)Cc1ccccc1)C(=O)N[C@H](COC(=O)[C@@H](CC=C)CC(=O)OC(C)(C)C)Cc1c[nH]c2ccccc12	ADAM10 inh 26, ADAM17 inh 13 | ADAM10 confirm inactive | ADAM17 counter inactive | ADAM10 counter 45 | ADAM17 confirm 22
CC(C)(C)NC(=O)[C@@H](c1cccnc1)N(C(=O)c1ccco1)c1ccc(C(C)(C)C)cc1	none (no result: V-ATPase pH, proKLK7 act)
N#C/C(=C\c1cc(Cl)ccc1O)C(=O)NC1CCCCC1	none (no result: ADAM10 inh, ADAM17 inh, proKLK7 act)
Cc1ccc(NC(=S)Nc2ccc(-c3nnc4n3CCCCC4)cc2)cc1C	none (no result: V-ATPase pH)
C[C@@H]1CCCCO[C@@H](CN(C)S(=O)(=O)c2ccccc2)[C@@H](C)CN([C@H](C)CO)C(=O)c2cc(NS(=O)(=O)c3ccc(F)cc3)ccc2O1	ADAM10 inh 27, ADAM17 inh 17 | ADAM10 confirm inactive | ADAM17 counter inactive | ADAM10 counter 28 | ADAM17 confirm 15
Cc1c(O)ccc(C(=O)COc2ccccc2F)c1O	ADAM10 inh 22, ADAM17 inh 12 | ADAM10 confirm inactive | ADAM17 counter inactive | ADAM10 counter 27 | ADAM17 confirm 12
